From PubChem BioAssay AID1240 (Sanford-Burnham Center for Chemical Genomics, 2008) come the findings set out here.

In all, about 50,000 compounds went through this assay and about 800 (1.6%) showed an effect of 50% or more. The full list was thinned out, with strong results kept by preference.

Chain of Bcl-2-like protein 10 (Homo sapiens) (Q9HD36 whole entry, looked up): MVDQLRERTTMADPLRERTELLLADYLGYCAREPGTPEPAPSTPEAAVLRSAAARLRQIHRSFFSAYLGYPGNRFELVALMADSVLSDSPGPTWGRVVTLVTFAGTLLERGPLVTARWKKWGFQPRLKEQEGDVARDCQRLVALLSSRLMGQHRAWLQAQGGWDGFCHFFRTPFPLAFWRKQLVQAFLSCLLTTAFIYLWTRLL

This assay has as its target Bcl-2-like protein 10 (Homo sapiens) (UniProt Q9HD36). Kind of assay: Phenotype converters, Bcl-B/TR3 peptide binding displacement, primary biochemical FP (AID 1240).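 Further: 0% = Bcl-B with tracer peptide and DMSO and 100% = tracer peptide lacking Bcl-B.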 Particulars: GST-Bcl-B / FITC-TR3 peptide fluorescence polarization; stronger effect = higher value; compound at 3.75 mg/L.
`Cc1occc1C(=O)Nc1ccc(C(=O)O)cc1`: the displacement came out at -1.9%.
Consider `Cc1ccc(-c2nc3ncccc3o2)cc1NC(=O)/C=C/c1ccco1`, for which the displacement is 116%.
Then `CC(=O)/C=C/c1ccc(-c2cccc([N+](=O)[O-])c2)o1`, with -5.2%; and `CCOC(=O)c1ccc(N2C(=O)NC(=O)/C(=C/c3ccc(OC)c(OC)c3)C2=O)cc1`, with -4.2%.
Take `Cc1ccc(N2NC(=O)/C(=C/c3ccc(-c4ccc(S(N)(=O)=O)cc4)o3)C2=O)cc1`: the displacement was 5.6%.
As for `CCOc1ccc(-n2c(O)c(C=C3C=CC=N3)c(=O)[nH]c2=O)cc1`, the displacement was 13.1%.
Then `CC(C)(C)NC(=O)c1cccc(C(=O)Nc2cccc(O)c2)c1`, with -3.2%; and `CCOc1ccccc1NC(=S)NCc1ccccc1`, with 3.9%.
To `NC1=NC(=O)/C(=C/c2ccc(Br)cc2)S1` belongs 3.7%; to `CCOC(=O)C(=C/C=C/c1ccccc1)C(=O)OCC`, -2.3%; to `CCOc1ccc(N2C(=O)S/C(=C\c3ccc(C)cc3)C2=O)cc1`, -5.8%.
`COC(C)(C)c1cc(-c2cccc3ccccc23)nc(N)n1`: the displacement stood at 0%.
`c1ccc2c(c1)nc(N1CCOCC1)c1ccccc12`: the displacement came out at -0.6%.
`COC(=O)C(C)N(C(=O)c1ccc(C(=O)c2ccccc2)cc1)c1c(C)cccc1C` (stereo unspecified): the displacement turned out to be 10.7%.
With `COc1ccc(N(CC(=O)Nc2cccc(Br)c2)S(=O)(=O)c2ccc(C)cc2)c(OC)c1`, the displacement is -1.5%.
In the case of `COc1cc(OC)c(OC)cc1CN1CCN(Cc2cc(OC)c(OC)cc2Br)CC1`, the displacement was 1.2%.
On to `COC(=O)C1=C(C)N(Cc2ccccc2)C(=O)/C1=C\c1cccc([N+](=O)[O-])c1`, for which the displacement amounted to 2.4%.
Regarding `O=c1c2c(nc3cc(-c4cccs4)[nH]n13)CCC2`, the displacement worked out at 5.7%.
Then `COc1ccccc1C1=N/C(=C\c2ccc([N+](=O)[O-])cc2)C(=O)O1`, with 27.4%; and `O=C(Nc1sc2c(c1C(=O)Nc1ccccn1)CCCCC2)c1ccccc1F`, with -3%; and `Cc1ccc(-c2cc(-c3ccncc3)c(C#N)c(N)c2C#N)cc1`, with 21.2%.
Take `CCOC(=O)c1cc(-c2ccc(C=C3C(=O)N(C)C(=O)N(C)C3=O)o2)ccc1Cl`: the displacement came to 111%.
`O=c1oc2ccc(Br)cc2cc1-c1csc(-c2cc3cc([N+](=O)[O-])ccc3oc2=O)n1`: the displacement was -5.4%.
For `CCOc1cccc(-c2cc(C(=O)Nc3nnc(C)s3)c3ccccc3n2)c1`, the displacement was found to be 135%.
For the compound `Clc1ccc2nc(N/N=C/c3ccc4ncccc4c3)nc(-c3ccccc3)c2c1`, the displacement was -2.6%.
To `CC(=O)Oc1ccc(/C=C2\C=C(c3ccc(C)cc3)OC2=O)cc1` belongs 34.5%.
For the compound `O=C(O)c1ccccc1C(=O)c1ccc(Cl)c(N2C(=O)CCC2=O)c1`, the displacement is -1.3%.
`O=C1c2ccccc2C(=O)c2c1cc(Cl)cc2N1CCCCC1`: the displacement was found to be 2.8%.
On to `CC(C)C1=NN2C(=N)/C(=C/c3ccc(Sc4ccc(Cl)cc4)o3)C(=O)N=C2S1`, for which the displacement was -18.4%.
Then `COc1ccc(N2C(=O)/C(=C/c3ccc(OC)c(OC)c3)SC2=S)cc1`, with 6.5%.
As to `CCOc1cc([N+](=O)[O-])cc(/C=C2/SC(=S)NC2=O)c1O`, the displacement stood at 14%.
Take `COc1ccc(Br)cc1C(=O)Nc1ccc(-c2nc3ccccc3o2)cc1`: the displacement was found to be 134%.
Then `CCOC(=O)CC(=O)CSc1nc(C)c2cc(OCC)ccc2n1`, with 67.2%; and `O=C1NC(=Nc2ccc(Br)cc2)S/C1=C\c1ccc2c(c1)OCO2`, with 68.8%.
To `O=C1NC(=Nc2ccc(F)cc2)S/C1=C/c1ccc(Br)cc1` belongs 8%; to `CCOC(=O)C1CCN(S(=O)(=O)c2ccc(F)cc2)CC1`, -8%; to `O=Cc1cc(Br)ccc1OCc1c(F)cccc1Cl`, 0.3%.
`O=C1NC(=Nc2cccc(O)c2)S/C1=C\c1cccc(O)c1`: the displacement turned out to be 1.9%.
In the case of `CCC1=NN2C(=N)/C(=C/c3ccc(F)cc3)C(=O)N=C2S1`, the displacement is 7.5%.
To `O=C1/C(=C\c2ccc(-c3cccc([N+](=O)[O-])c3)o2)SC(=S)N1CCc1ccccc1` belongs 114%; to `COc1cc(/C=N\n2nnnc2N)ccc1OCc1ccc(F)cc1`, 10.6%; to `Cc1cccc(-c2cc(NC(=O)c3ccc(Br)cc3)n[nH]2)c1`, 9.4%.
As to `COc1ccccc1C(=O)N1CCN(Cc2ccccc2[N+](=O)[O-])CC1`, the displacement turned out to be 1.5%.
In the case of `COc1ccc(C(=O)N2CCN(C3C4CC5CC(C4)CC3C5)CC2)cc1OC` (stereo unspecified), the displacement was -6.5%.
In the case of `Cc1cccc(NC(=O)/C(C#N)=C\c2ccc(Sc3ccccc3)o2)c1C`, the displacement worked out at 74.9%.
Then `O=C(COc1ccc(Cl)cc1Cl)N1CCN(C(=O)COc2ccc(Cl)cc2Cl)CC1`, with 2%; and `O=C1/C(=C\Nc2cc(Cl)ccc2O)CCc2ccccc21`, with 85.9%.
To `COc1ccccc1OCCOc1ccc(/C=C2/C(=O)NC(=O)N(c3ccccc3C)C2=O)cc1OC` belongs 76.2%.
`N#C/C(=C\c1ccc(C(=O)O)cc1)C(=O)NCC1CCCO1` (stereo unspecified): the displacement is 0%.
Then `CCOc1ccccc1NC(=O)CN1C(=O)/C(=C/c2cccc(Br)c2)SC1=S`, with 78.7%; and `Cc1cccc(NC(=O)c2c(NC(=O)C(C)(C)C)sc3c2CCC3)c1`, with -2.3%; and `CC(=O)Nc1ccc(S(=O)(=O)Nc2ccc(C(=O)Nc3nccs3)cc2)cc1`, with 7.5%.
For the compound `Cc1cc([N+](=O)[O-])ccc1-c1ccc(C(=O)Nc2ccc(-c3nc4ccccc4o3)c(O)c2)o1`, the displacement is 10.8%.
Consider `Cc1cc(NS(=O)(=O)c2ccc(NC(=O)C(Cl)(Cl)Cl)cc2)nc(C)n1`, for which the displacement stood at 1.3%.
Consider `CCOC(=O)C1=C(O)/C(=C/c2ccc(N(C)C)cc2)SC1=Nc1ccc(Cl)cc1`, for which the displacement was found to be 170%.
As to `N/C(=N\OC(=O)c1ccc(Cl)c([N+](=O)[O-])c1)c1ccccc1`, the displacement was -3.2%.
As to `CCOC(=O)C1=C(C)N=c2s/c(=C\c3ccc(OC)c(OC)c3OC)c(=O)n2C1c1ccc(Cl)cc1` (stereo unspecified), the displacement was found to be 152%.
As to `O=C(NC1CCCCCC1)c1cccc(Cl)c1`, the displacement is 4.5%.
As for `O=C1NC(=S)S/C1=C/c1cn(CCOc2ccc(Br)cc2)c2ccccc12`, the displacement came to 68.9%.
Then `CC1=NN(C(=O)c2cccnc2)C(O)(c2ccccc2)C1` (stereo unspecified), with -6.3%.
As for `O=C(COc1ccc2ccccc2c1)NCC1CCCO1` (stereo unspecified), the displacement is 12.6%.
Then `O=c1[nH]cc(N=Cc2ccccc2)c(=O)[nH]1`, with -2.8%; and `COc1ccc(CN2CCN(Cc3ccncc3)CC2)c(OC)c1`, with -16.7%.
With `CCN(CC)c1ccc(C=C(C#N)C#N)c(OC)c1`, the displacement is 91.5%.
Regarding `O=C(Nc1ccc(I)cc1Cl)c1cccc(Cl)c1Cl`, the displacement came out at 11.2%.
Turning to `Cn1nnnc1SCc1ccc(F)cc1`, the displacement was -4%.
On to `CCCCOc1ccc(NC(=O)CSc2nnc(N)s2)cc1`, for which the displacement was -16.9%.
For the compound `CCOC(=O)C1=C(C)NC(=O)CC1c1cc2c(cc1Br)OCO2` (stereo unspecified), the displacement is -6.4%.
To `COCCCNc1ccc2c3c(nc(=O)n2C)-c2ccccc2C(=O)c13` belongs 139%; to `O=C(Nc1ccc(Cl)c(C(F)(F)F)c1)c1cccs1`, -5.7%; to `Nc1nonc1-c1ncc(-c2ccc(Br)cc2)nn1`, 30.1%.
For the compound `CSc1nnc2c(n1)OC(C(=O)c1ccccc1)Nc1ccccc1-2` (stereo unspecified), the displacement was 13.5%.
In the case of `O=C(Nc1ccc(Nc2ccccc2)cc1)c1ccc(Cl)cc1Cl`, the displacement came out at -13.5%.
To `O=[N+]([O-])c1cc(C(F)(F)F)ccc1N/N=C/c1ccc(F)cc1` belongs 6.3%.
For `C=C1CC(C)OC(c2ccccc2O)C1` (stereo unspecified), the displacement was -4.4%.
As for `C/C(O)=C/c1nc2ccc([N+](=O)[O-])cc2nc1/C=C(/C)O`, the displacement was 17.3%.
On to `COc1cc(-c2csc(N)n2)ccc1O`, for which the displacement stood at 15.6%.
Consider `CCc1ccc(NC(=O)C2CC(=O)N=C(N)S2)cc1` (stereo unspecified), for which the displacement is -2.4%.
For `Cc1ccc(N2C(=O)c3ccc(C(=O)Nc4cccc(C)c4C)cc3C2=O)c(C)c1`, the displacement was 6.6%.
For `N#C/C(=C/c1cc([N+](=O)[O-])ccc1Cl)C(=O)Nc1cccc(Br)c1`, the displacement was determined as -3.3%.
As to `COc1ccc(/C=C2\N=C(c3ccccc3I)OC2=O)cc1`, the displacement came out at -2.3%.
To `CC(=O)Nc1ccc(Nc2nc3ccccc3nc2Nc2ccc(NC(C)=O)cc2)cc1` belongs -13.4%.
Regarding `CCOC(=O)/C=C/C(=O)Nc1sc(C)c(C)c1C(N)=O`, the displacement is -2%.
To `COc1ccc(N2C(=O)c3ccccc3NC2c2ccc(OC)c(CN3C(=O)c4ccccc4C3=O)c2)cc1` (stereo unspecified) belongs -4.2%; to `Cc1cc(C)c(-c2nn(-c3ccccc3)cc2C=O)c(C)c1`, 10.9%; to `CCN1C(=O)/C(=C\c2cn(CCOc3ccccc3)c3ccccc23)SC1=S`, 20.9%.
Regarding `O=[N+]([O-])c1ccc(N2CCN(S(=O)(=O)c3ccccc3)CC2)cc1NCCc1ccccc1`, the displacement is 7.8%.
`Cc1nc([N+](=O)[O-])cn1-c1cccc(O)c1`: the displacement was 3%.
For the compound `CCOc1cc(C=C2C(=O)NC(=O)NC2=O)ccc1OCc1cccc2ccccc12`, the displacement worked out at 58.6%.
For `O=C(Nc1ccc(-c2nc3ccccc3c(=O)o2)cc1)c1cccc([N+](=O)[O-])c1`, the displacement was determined as -5.5%.
As to `CCCN=C(C)c1c(C)[nH]n(-c2nc3ccccc3s2)c1=O`, the displacement is 68.8%.
On to `COc1ccc(/C(O)=C/c2nc3ccccc3oc2=O)cc1`, for which the displacement turned out to be -1.7%.
Then `O=C(/C=C/c1ccccc1OC(=O)c1cccnc1)c1ccccc1`, with -10.4%; and `Cc1oc2cc(OCC(=O)OCc3ccccc3)ccc2c(=O)c1-c1nc2ccccc2s1`, with 11.3%; and `O=C1/C(=C/c2cccc3ccccc23)SC(=S)N1Cc1ccco1`, with 79.2%.
For `O=C1C(=O)N(c2nncs2)C(c2ccc(Cl)cc2)/C1=C(\O)c1ccc(F)cc1` (stereo unspecified), the displacement is 20.8%.
Take `COc1ccc(CCNC(=O)c2ccc(Cl)c(Cl)c2)cc1OC`: the displacement is 6%.
Turning to `O=C(Nc1ccc([N+](=O)[O-])cn1)c1cc(-c2ccc(Cl)c(Cl)c2)nc2ccccc12`, the displacement turned out to be 52.4%.
On to `Cc1ccc(OCc2nc(-c3cccnc3)no2)c(Br)c1`, for which the displacement was 10.7%.
As to `CCOc1ccc(C2=C/C(=C/c3ccc(OC)c(OC)c3)C(=O)O2)cc1`, the displacement was 34.8%.
Turning to `Cc1cc([N+](=O)[O-])nn1C(=O)c1nn(C)cc1Br`, the displacement turned out to be 0.4%.
As for `NC(=O)c1ccc(NC(=O)CCN2C(=O)c3ccccc3C2=O)cc1`, the displacement was determined as 26.7%.
With `Cc1cc(C=C2C(=O)NC(=O)NC2=O)c(C)n1-c1ccc(N2CCOCC2)cc1`, the displacement came to 126%.
Then `O=C(Nc1ccccc1F)c1cncc(Br)c1`, with 3.9%.
Consider `O=C(CSc1nnc(-c2ccncc2)n1-c1ccccc1)c1ccc(F)cc1`, for which the displacement is -2.7%.
For the compound `COc1cc(/C=C2\C=C(c3ccc(Cl)cc3)OC2=O)c([N+](=O)[O-])cc1OC`, the displacement stood at -11.8%.
Regarding `COc1cc([N+](=O)[O-])ccc1-c1ccc(/C=C2\C(=O)NC(=O)N(c3ccccc3)C2=O)o1`, the displacement was 132%.
With `O=c1[nH]c(=O)n(-c2ccccc2F)c(O)c1C=Nc1ccc(Cl)cc1`, the displacement is -1.4%.
Then `COc1ccc(NC(=O)CN2C(=O)/C(=C/c3cccc(Br)c3)SC2=S)cc1`, with 11.6%.
On to `COc1ccc(S(=O)(=O)Nn2cnnc2)cc1`, for which the displacement is -1%.
In the case of `Cc1cccc(N2CCN(C3=NC(=O)/C(=C/c4ccc(-c5cccc([N+](=O)[O-])c5)o4)S3)CC2)c1`, the displacement turned out to be 9.8%.
